# Hits are enriched below; roughly 5.2% of the tested compounds scored in any of these assays.
# Yeast superoxide = caloric restriction mimetics inhibiting age-related superoxide in yeast | S. cerevisiae aged cells, superoxide DHE fluorescence; hits give low values | AID 2690 | superoxide response (% of plate mean), % at 10 µM | actives 0.18% (n = 330,000);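 active = superoxide response under a set limit, about three screen SD below normal, cut at about 65% in these data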;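 also: yeast aged for seven days with compound at 30 °C before DHE staining; 100% = average MFI of all compound-treated wells on the plate with controls excluded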
# A3G deaminase = APOBEC3G (human) deaminase inhibition; Q9HC16; recombinant A3G, ssDNA deamination FAM/TAMRA fluorescence; inhibition, % at 20 µM; actives 0.28% (n = 330,000); AID 493012;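 active = inhibition of at least 40% at 20 µM, with no more than 30% in the related APOBEC3A deaminase screen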;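 also: plate controls were DMSO wells with A3G for no effect and wells lacking A3G enzyme for full effect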
# Target sequence (Q9HC16 whole entry, looked up): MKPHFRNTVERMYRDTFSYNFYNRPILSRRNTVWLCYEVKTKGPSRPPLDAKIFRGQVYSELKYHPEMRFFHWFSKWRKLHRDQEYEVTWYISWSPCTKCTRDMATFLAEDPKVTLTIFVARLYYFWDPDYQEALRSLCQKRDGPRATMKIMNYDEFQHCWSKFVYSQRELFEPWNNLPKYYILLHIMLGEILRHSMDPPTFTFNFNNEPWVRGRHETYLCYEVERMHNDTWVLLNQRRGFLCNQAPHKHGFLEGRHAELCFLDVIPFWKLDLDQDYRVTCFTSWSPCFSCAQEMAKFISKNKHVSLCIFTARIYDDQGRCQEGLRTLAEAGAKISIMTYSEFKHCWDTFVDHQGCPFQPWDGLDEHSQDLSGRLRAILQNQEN
# CendR NRP1 mod = NRP-1/CendR interaction modulation. actives 0.85% (n = 360,000). FAM-RPARPAR peptide binding to NRP-1, fluorescence polarization. inhibition, % at 25 µM;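 active = inhibition or corrected inhibition above about 18%, plus a signal ratio from 0.5 to 1.5, limit read from the data, passing the limit was not always enough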
# APOBEC3A inh = blocks human APOBEC3A ssDNA deamination; P31941; recombinant A3A, FAM/TAMRA ssDNA deamination fluorescence; inhibition, % at 20 µM; actives 0.41% (n = 330,000); AID 493011;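 active = at least 40% inhibition at 20 µM here, with at most 30% in a related deaminase screen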;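 also: plate controls were A3A with DMSO for no effect and wells lacking A3A enzyme for full effect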
# ALR H2O2 inh = human ALR oxidase inhibition via reduced H2O2 | purified ALR, DTT oxidation, H2O2 HRP-luminol luminescence | inhibition, % (concentration not given with the values) | actives 3.8% (n = 290,000);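 active = mean replicate inhibition above about 79%, with every replicate also reaching it, limit read from the data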
# PfM18AAP inh-1 = PfM18AAP enzyme inhibition | inhibition, % at 7.35 µM | AID 1822 | recombinant PfM18AAP, H-Glu-NHMec fluorogenic cleavage | actives 1.2% (n = 290,000);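 active = inhibition above the campaign mean inhibition over all tested compounds plus 3 SD, cut at about 28% in these data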;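 also: 0% = plate median of test compound wells and 100% = 2 mM ZnCl2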
# PfM18AAP inh-2 = confirmation of Plasmodium falciparum M18 aspartyl aminopeptidase inhibitors; shares compounds with PfM18AAP inh-1; recombinant PfM18AAP, H-Glu-NHMec fluorogenic cleavage; inhibition, % at 7.35 µM; actives 28% (n = 2,400); AID 2170;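 active = mean inhibition over replicate wells above the hit cutoff set for the earlier primary screen, cut at about 29% in these data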;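 also: 0% = median of test compound wells and 100% = 2 mM ZnCl2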
# CTSL1 confirm = Cathepsin L (human) inhibition, confirmation. shares compounds with PfM18AAP inh-1. purified cathepsin L1, Z-Leu-Arg-MCA fluorescence. inhibition, % at 5.96 µM. 2,400 tested, under 10 active;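 active = average inhibition across replicates above the hit cutoff set in the earlier primary screen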;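 also: 0% = median of test compound wells and 100% = Z-Phe-Ala-diazomethylketone 1 µM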
# * hit, by the source's call; nt = not tested or not shown.
SMILES,Yeast superoxide,A3G deaminase,CendR NRP1 mod,APOBEC3A inh,ALR H2O2 inh,PfM18AAP inh-1,PfM18AAP inh-2,CTSL1 confirm
N#CCC(=O)Nc1ccc(C(=O)OCC(=O)c2ccc3c(c2)OCCO3)cc1,106,-3,-22,-3,63,-12,nt,nt
CCOc1ccc(CC(=O)C2C(=O)CCCC2=O)cc1OCC,103,-10,0,-6,0,33*,-25,-4
COc1cc(N/N=C(\C)c2ccc(O)c(C)c2)nc(-c2ccccc2)n1,108,-1,6,0,10,7,nt,nt
O=c1[nH]c2ccc(S(=O)(=O)Nc3ccccc3O)cc2[nH]1,100,20,-46,-1,93*,50*,47*,-1
O=C(CSc1ncn[nH]1)Nc1nnc(-c2ccccc2)s1,115,-2,-4,-2,4,64*,66*,2
COc1ccc(NC(=O)c2cc(Br)c(Br)s2)cn1,101,-3,-2,-3,-32,-7,nt,nt
COC(=O)c1ccc(N2CCCCC2)c(N)c1,99,-11,0,-3,5,4,nt,nt
O=C(NC(=S)Nn1cnnc1)c1ccc(F)cc1Cl,92,2,-2,-3,3,78*,55*,-3
Cc1ccc(C)c(S(=O)(=O)Nc2ccc(O)c(Sc3ncn[nH]3)c2)c1,95,-5,-5,-1,99*,39*,15,1
Cc1cccc(NC(=S)NC2CCCCC2)n1,116,2,15,-3,-2,36*,8,2
Cc1cc(F)ccc1S(=O)(=O)Nc1ccccc1C(=O)Nc1ncn[nH]1,96,-3,19*,2,4,49*,48*,0
COc1ccc(OC)c(S(=O)(=O)Nc2ccc(O)c(Sc3ncn[nH]3)c2)c1,92,-1,7,1,99*,64*,36*,0
OC1CCN(c2ncnc3nc[nH]c23)CC1,99,-10,10,-2,-2,7,nt,nt
Cc1occc1C(=O)N1CCN(c2ccccc2)CC1,99,-5,-8,6,29,1,nt,nt
Cc1ccc(S(=O)(=O)N2CCCCC2)cc1NC(=O)CSc1nnnn1C,96,1,-6,1,-7,-7,nt,nt
CC(=O)c1c(C)[nH]c(C(=O)OCC(=O)N2CC(=O)Nc3ccccc32)c1C,89,7,-9,2,-3,-9,nt,nt
CC(=O)Nc1ccc(NCC(=O)c2ccccc2)cc1,93,-9,14,-5,65,34*,-35,0
N#CCC(=O)Nc1ccc(C(=O)OCC(=O)NNC(=O)c2ccc(Cl)cc2)cc1,102,-2,-86,2,67,nt,nt,nt
N#Cc1ccc(-c2ccccc2)nc1SCC(=O)c1cc2ccccc2oc1=O,100,-10,-6,-5,-4,34*,-19,-1
COc1cc([N+](=O)[O-])ccc1NC(=O)Nn1cnnc1,98,-5,-6,1,-11,84*,81*,1
CCN(CC)CCN(C(=O)c1ccc2ncsc2c1)c1nc2cc3c(cc2s1)OCO3,111,-2,-7,1,23,47*,-5,6
CCOC(=O)N1CCC(NC(=O)c2ccc3c(c2)N=C(CC)c2ccccc2S3)CC1,88,-4,4,-4,-4,3,nt,nt
CCC(=O)Nc1ccc(NC(=O)c2cccc3c(Br)cccc23)cc1,98,-3,-13,13,-8,45*,-30,1
CN(C)S(=O)(=O)c1cccc(NC(=S)N/N=C/c2ccc(O)c(O)c2O)c1,nt,nt,-33,nt,nt,49*,40*,1
NC(=O)C(=CNc1nc(-c2ccc(Cl)c(Cl)c2)cs1)C(N)=O,nt,nt,nt,nt,nt,69*,53*,-2
COc1ccc2c(c1)C(CC(C)=O)N(c1ccc(-c3cccnc3)cc1)C(c1ccsc1)=C2 (stereo not given),nt,nt,11,nt,nt,nt,nt,nt
O=C(NC1CCCCC1)C(c1ccncc1)N(Cc1ccc2c(c1)OCO2)C(=O)C(F)(F)F (stereo not given),99,0,-1,0,16,41*,16,9
CC(=O)Nc1ccc(S(=O)(=O)NNC(=O)c2ccc([N+](=O)[O-])cc2)cc1,101,-16,3,-4,72,21,nt,nt
CC(=O)N1CCN(CC(=O)c2ccc(Br)cc2)CC1,96,-6,-3,-1,nt,-5,nt,nt

# High-throughput results as filed in PubChem BioAssay.
